The source of these data is PubChem BioAssay AID1159580 (chemical genetic matrix, 2015).

Among all 5,500 compounds or so, about 2,000 (36%) were called active. About 18% were inconclusive and are not listed. The list shows a part of the results. A number with no mark means an inactive call. Rule as the data show it: active = normalized growth mostly below about 0.91 (no sharp cut-off); inconclusive = no clear call, values can overlap the other calls; inactive = mostly above about 0.92.

A short description of this assay: chemical genetic growth profiling, strain panel (AID 1159580).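 Also: tested at 20 µM; growth read once vehicle control cultures reached saturation at 30 °C; 1 = growth at the plate median or of vehicle wells.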 The note with it: S. cerevisiae deletion strains, growth OD.

Regarding `C(=C\c1ccccc1)/CN1CCN(C(c2ccccc2)c2ccccc2)CC1`, the normalized growth is 0.995 (locus YAL040C, strain CLN3, stronger effect = lower value); 0.992 (locus YCL061C, strain MRC1 (second series), stronger effect = lower value); 1.09 [resistant] (active) (locus YER002W, strain NOP16, stronger effect = lower value); 0.998 (locus YMR307W, strain GAS1, stronger effect = lower value); 0.851 (locus YNL153C, strain GIM3, stronger effect = lower value); 1.11 (locus YNL197C, strain WHI3, stronger effect = lower value). In addition, the normalized growth was 1.02 (locus YNL224C, strain SQS1, stronger effect = lower value); 0.99 (locus YOR083W, strain WHI5 (second series), stronger effect = lower value); 1 (locus YPL055C, strain LGE1, stronger effect = lower value).
